Tests used:
Test in all cases: log2 ratio of Biotin-Ahx-Ub-VS probe labelling (fragment/DMSO); higher = less target engagement (more negative = stronger competition), active = hit call of the paper (q ≤ 0.05, log2 ratio ≤ -1)
Settings in all cases: compound concentration: 200 uM; treatment time: 3 h
USP42 = target: T1, USP42 (UniProt Q9H9J4)
T1 sequence (whole entry): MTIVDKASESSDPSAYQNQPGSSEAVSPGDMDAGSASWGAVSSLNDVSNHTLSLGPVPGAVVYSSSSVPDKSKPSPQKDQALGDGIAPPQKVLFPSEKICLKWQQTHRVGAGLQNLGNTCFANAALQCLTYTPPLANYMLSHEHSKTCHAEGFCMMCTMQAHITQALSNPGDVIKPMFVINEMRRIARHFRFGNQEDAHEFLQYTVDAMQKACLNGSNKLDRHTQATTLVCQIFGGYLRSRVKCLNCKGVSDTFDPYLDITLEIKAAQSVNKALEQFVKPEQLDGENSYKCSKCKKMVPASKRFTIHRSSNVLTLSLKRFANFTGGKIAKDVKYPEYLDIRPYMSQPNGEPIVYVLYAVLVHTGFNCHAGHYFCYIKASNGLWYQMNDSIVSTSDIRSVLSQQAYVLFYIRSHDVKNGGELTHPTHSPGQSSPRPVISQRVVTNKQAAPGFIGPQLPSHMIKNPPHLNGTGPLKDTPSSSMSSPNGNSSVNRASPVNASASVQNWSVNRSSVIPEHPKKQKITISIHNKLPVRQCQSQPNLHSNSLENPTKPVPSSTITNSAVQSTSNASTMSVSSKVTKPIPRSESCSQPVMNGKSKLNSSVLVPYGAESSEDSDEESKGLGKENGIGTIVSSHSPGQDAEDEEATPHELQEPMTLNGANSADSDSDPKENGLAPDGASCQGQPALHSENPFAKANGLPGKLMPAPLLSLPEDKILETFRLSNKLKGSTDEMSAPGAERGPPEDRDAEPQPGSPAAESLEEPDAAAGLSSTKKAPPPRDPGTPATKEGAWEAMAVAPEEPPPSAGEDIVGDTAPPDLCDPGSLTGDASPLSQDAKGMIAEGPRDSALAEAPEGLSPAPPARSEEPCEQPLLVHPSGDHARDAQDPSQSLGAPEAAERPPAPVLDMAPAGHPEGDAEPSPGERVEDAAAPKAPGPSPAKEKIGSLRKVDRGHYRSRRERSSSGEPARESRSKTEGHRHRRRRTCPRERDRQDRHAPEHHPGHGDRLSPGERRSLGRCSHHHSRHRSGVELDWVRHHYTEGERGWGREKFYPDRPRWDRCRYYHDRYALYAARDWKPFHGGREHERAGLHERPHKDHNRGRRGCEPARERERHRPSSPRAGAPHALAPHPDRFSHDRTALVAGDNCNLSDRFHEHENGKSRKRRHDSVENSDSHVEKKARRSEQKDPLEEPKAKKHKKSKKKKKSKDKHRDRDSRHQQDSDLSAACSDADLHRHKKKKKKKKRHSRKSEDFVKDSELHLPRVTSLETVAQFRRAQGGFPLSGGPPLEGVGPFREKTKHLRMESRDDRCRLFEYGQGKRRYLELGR
Summary of the method: (§1)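 The table lists average log2 ratios of fragment over vehicle, from an unpaired t-test on global-median-normalised Spectronaut label-free quantities. Proteins with ≥2 unique peptides were used. Samples were HEK293T lysate (495 µg) treated in triplicate with fragment at 200 µM or vehicle for 3 h, then with Biotin-Ahx-Ub-VS (0.5 µM final) for 1 h, with labelled DUBs NeutrAvidin-enriched and run by diaPASEF LC-MS/MS.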

USP46 = USP46 (UniProt P62068)
Chain of USP46 (P62068 whole entry): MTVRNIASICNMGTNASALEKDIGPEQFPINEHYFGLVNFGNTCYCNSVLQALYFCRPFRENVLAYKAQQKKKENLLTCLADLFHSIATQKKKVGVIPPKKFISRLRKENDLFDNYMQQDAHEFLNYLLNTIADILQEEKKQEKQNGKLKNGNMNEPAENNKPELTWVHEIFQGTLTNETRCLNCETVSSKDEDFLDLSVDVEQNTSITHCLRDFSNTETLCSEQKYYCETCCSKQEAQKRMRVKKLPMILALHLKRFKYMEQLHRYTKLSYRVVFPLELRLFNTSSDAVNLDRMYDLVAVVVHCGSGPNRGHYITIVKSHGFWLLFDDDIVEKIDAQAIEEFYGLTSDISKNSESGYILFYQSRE
Summary of the method: as §1

USP47 = target: T2, USP47 (UniProt Q96K76)
T2 sequence (whole entry): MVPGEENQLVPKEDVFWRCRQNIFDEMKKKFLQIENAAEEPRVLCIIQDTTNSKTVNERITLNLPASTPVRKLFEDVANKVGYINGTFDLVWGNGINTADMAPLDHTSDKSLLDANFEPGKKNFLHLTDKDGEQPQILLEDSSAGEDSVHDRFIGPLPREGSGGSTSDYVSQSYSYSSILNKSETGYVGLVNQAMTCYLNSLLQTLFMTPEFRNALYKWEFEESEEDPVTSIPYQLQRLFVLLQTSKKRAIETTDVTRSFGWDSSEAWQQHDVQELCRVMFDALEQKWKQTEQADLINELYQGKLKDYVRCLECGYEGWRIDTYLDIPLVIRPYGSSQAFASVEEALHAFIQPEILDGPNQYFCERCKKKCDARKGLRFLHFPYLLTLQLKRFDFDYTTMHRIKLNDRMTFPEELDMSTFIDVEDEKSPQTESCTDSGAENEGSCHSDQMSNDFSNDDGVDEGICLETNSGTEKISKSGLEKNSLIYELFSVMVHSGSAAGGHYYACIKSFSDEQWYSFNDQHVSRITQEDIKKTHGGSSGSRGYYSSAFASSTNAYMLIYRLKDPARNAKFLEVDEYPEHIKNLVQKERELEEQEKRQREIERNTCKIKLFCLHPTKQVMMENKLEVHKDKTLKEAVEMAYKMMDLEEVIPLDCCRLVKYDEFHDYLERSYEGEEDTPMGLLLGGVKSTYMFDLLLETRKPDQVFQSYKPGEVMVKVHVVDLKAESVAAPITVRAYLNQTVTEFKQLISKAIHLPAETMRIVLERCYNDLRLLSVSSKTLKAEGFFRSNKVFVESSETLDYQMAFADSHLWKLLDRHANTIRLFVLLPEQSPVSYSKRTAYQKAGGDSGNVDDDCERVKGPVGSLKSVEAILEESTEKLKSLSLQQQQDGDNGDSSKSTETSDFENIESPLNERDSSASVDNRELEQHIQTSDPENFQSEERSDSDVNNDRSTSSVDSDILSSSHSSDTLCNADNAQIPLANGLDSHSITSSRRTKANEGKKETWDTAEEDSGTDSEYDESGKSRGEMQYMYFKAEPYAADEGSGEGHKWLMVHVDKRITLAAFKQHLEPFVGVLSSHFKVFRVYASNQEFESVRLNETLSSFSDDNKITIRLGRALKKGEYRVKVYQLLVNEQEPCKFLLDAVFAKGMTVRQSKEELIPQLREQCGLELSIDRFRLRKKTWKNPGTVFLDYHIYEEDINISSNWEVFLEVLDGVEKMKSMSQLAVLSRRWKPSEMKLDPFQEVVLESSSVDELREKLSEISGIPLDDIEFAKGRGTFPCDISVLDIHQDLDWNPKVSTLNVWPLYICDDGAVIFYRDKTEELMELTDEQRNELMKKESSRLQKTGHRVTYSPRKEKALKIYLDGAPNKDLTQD
Summary of the method: as §1

USP48 = target: T3, USP48 (UniProt Q86UV5)
T3 sequence (whole entry): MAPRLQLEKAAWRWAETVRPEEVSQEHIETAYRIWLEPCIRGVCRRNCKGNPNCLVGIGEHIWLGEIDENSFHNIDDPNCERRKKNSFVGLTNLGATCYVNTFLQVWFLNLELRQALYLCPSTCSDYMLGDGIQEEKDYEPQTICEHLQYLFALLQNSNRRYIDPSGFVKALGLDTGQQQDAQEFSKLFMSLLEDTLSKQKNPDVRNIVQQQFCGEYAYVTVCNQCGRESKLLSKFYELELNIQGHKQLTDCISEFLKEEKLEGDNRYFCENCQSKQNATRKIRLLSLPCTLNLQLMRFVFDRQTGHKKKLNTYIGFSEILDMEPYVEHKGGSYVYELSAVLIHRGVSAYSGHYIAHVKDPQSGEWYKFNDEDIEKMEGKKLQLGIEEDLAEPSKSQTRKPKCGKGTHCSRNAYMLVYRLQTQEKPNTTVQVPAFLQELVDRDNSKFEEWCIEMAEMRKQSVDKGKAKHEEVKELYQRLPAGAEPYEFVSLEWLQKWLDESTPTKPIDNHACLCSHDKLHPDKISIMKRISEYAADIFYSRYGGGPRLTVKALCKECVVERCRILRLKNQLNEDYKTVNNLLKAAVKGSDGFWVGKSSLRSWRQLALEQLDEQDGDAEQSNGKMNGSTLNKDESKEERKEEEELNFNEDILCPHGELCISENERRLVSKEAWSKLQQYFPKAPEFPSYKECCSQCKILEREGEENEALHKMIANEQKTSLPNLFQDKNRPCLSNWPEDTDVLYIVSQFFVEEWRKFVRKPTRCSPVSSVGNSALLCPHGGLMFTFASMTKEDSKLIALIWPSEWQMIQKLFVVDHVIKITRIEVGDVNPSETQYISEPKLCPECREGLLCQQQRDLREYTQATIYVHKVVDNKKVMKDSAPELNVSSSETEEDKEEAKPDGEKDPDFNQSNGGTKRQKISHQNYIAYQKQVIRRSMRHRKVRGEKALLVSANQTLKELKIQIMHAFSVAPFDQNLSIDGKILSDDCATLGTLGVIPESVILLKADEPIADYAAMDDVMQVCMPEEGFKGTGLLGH
Summary of the method: as §1

USP5 = target: T4, USP5 (UniProt P45974)
T4 sequence (whole entry): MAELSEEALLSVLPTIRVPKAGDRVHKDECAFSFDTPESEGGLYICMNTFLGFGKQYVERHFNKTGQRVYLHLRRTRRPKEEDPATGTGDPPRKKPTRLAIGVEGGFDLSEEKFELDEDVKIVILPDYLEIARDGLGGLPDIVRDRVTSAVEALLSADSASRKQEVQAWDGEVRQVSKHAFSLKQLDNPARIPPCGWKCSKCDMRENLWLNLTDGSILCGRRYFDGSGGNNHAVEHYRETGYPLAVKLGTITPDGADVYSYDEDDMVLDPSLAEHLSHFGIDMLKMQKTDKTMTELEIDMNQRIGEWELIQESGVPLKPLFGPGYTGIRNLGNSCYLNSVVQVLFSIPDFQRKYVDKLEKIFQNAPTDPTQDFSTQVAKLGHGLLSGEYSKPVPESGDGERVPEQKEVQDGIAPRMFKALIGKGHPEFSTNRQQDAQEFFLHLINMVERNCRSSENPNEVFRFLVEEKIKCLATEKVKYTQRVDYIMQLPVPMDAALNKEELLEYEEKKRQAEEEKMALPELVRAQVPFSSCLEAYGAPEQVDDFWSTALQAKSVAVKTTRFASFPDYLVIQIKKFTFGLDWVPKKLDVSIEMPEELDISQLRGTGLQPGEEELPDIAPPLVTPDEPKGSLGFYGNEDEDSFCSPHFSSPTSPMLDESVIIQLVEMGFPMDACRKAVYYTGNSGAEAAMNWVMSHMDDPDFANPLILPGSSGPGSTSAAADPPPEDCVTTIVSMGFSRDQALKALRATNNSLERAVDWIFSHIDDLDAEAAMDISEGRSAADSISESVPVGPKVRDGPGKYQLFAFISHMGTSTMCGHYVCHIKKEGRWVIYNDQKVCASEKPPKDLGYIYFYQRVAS
Summary of the method: as §1

USP54 = USP54 (UniProt Q70EL1)
Summary of the method: as §1

USP7 = USP7 (UniProt Q93009)
Chain of USP7 (Q93009 whole entry, looked up): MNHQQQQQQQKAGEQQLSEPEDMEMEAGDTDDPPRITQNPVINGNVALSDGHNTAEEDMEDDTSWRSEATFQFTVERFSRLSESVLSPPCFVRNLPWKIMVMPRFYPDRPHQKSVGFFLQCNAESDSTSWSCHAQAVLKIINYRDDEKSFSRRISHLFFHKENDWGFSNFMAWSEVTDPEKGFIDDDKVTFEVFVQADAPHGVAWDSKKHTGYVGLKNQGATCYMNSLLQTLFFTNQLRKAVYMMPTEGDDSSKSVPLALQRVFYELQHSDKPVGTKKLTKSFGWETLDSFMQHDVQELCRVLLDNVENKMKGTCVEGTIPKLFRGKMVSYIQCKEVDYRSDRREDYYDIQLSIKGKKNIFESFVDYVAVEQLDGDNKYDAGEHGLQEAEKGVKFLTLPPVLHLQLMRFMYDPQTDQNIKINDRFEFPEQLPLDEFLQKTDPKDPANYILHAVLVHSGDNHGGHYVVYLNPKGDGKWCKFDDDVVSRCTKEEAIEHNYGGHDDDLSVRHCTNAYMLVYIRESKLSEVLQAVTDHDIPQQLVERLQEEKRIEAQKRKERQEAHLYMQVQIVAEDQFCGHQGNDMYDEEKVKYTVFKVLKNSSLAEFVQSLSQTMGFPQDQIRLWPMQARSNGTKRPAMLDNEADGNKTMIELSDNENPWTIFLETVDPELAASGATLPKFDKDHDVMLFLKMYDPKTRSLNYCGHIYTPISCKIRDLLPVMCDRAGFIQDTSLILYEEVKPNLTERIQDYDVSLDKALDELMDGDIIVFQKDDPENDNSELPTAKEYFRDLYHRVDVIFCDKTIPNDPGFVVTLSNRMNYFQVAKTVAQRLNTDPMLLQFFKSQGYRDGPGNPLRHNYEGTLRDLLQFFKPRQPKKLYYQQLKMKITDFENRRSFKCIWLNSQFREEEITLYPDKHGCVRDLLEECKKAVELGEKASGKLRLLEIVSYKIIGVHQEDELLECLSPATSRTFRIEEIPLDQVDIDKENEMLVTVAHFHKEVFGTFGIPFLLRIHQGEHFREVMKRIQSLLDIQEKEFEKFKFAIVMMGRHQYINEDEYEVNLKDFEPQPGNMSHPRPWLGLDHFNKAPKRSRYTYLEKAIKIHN
Summary of the method: as §1

USP8 = target: T5, USP8 (UniProt P40818)
T5 sequence (whole entry): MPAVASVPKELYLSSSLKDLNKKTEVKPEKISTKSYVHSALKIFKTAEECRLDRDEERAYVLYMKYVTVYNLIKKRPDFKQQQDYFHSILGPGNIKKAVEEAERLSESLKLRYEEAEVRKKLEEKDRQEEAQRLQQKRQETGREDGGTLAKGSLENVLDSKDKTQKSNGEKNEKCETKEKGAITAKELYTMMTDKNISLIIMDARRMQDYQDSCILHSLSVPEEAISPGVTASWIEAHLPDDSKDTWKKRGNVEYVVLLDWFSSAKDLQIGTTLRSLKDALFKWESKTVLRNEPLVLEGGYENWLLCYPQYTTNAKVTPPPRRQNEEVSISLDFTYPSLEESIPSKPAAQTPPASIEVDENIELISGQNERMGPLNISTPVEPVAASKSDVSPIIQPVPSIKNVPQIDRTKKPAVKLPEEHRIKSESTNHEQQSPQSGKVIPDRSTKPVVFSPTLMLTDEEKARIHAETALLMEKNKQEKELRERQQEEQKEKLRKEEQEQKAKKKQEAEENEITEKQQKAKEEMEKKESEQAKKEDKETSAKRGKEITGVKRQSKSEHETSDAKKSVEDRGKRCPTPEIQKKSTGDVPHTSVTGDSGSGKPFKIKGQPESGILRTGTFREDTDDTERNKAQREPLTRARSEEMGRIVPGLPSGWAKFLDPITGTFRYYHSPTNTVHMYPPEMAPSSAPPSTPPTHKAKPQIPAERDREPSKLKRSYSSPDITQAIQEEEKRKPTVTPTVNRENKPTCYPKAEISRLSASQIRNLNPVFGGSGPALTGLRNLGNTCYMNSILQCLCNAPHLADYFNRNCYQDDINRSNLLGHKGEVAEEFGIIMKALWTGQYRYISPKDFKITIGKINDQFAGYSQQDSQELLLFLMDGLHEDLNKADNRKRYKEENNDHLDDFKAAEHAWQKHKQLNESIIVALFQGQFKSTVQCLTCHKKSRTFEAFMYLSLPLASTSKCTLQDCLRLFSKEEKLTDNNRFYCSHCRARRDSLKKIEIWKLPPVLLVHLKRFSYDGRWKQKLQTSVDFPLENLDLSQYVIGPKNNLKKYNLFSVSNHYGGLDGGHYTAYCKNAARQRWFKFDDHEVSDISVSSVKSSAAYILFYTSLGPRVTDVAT
Summary of the method: as §1

USP9X = USP9X (UniProt Q93008)
Chain of USP9X (Q93008 whole entry): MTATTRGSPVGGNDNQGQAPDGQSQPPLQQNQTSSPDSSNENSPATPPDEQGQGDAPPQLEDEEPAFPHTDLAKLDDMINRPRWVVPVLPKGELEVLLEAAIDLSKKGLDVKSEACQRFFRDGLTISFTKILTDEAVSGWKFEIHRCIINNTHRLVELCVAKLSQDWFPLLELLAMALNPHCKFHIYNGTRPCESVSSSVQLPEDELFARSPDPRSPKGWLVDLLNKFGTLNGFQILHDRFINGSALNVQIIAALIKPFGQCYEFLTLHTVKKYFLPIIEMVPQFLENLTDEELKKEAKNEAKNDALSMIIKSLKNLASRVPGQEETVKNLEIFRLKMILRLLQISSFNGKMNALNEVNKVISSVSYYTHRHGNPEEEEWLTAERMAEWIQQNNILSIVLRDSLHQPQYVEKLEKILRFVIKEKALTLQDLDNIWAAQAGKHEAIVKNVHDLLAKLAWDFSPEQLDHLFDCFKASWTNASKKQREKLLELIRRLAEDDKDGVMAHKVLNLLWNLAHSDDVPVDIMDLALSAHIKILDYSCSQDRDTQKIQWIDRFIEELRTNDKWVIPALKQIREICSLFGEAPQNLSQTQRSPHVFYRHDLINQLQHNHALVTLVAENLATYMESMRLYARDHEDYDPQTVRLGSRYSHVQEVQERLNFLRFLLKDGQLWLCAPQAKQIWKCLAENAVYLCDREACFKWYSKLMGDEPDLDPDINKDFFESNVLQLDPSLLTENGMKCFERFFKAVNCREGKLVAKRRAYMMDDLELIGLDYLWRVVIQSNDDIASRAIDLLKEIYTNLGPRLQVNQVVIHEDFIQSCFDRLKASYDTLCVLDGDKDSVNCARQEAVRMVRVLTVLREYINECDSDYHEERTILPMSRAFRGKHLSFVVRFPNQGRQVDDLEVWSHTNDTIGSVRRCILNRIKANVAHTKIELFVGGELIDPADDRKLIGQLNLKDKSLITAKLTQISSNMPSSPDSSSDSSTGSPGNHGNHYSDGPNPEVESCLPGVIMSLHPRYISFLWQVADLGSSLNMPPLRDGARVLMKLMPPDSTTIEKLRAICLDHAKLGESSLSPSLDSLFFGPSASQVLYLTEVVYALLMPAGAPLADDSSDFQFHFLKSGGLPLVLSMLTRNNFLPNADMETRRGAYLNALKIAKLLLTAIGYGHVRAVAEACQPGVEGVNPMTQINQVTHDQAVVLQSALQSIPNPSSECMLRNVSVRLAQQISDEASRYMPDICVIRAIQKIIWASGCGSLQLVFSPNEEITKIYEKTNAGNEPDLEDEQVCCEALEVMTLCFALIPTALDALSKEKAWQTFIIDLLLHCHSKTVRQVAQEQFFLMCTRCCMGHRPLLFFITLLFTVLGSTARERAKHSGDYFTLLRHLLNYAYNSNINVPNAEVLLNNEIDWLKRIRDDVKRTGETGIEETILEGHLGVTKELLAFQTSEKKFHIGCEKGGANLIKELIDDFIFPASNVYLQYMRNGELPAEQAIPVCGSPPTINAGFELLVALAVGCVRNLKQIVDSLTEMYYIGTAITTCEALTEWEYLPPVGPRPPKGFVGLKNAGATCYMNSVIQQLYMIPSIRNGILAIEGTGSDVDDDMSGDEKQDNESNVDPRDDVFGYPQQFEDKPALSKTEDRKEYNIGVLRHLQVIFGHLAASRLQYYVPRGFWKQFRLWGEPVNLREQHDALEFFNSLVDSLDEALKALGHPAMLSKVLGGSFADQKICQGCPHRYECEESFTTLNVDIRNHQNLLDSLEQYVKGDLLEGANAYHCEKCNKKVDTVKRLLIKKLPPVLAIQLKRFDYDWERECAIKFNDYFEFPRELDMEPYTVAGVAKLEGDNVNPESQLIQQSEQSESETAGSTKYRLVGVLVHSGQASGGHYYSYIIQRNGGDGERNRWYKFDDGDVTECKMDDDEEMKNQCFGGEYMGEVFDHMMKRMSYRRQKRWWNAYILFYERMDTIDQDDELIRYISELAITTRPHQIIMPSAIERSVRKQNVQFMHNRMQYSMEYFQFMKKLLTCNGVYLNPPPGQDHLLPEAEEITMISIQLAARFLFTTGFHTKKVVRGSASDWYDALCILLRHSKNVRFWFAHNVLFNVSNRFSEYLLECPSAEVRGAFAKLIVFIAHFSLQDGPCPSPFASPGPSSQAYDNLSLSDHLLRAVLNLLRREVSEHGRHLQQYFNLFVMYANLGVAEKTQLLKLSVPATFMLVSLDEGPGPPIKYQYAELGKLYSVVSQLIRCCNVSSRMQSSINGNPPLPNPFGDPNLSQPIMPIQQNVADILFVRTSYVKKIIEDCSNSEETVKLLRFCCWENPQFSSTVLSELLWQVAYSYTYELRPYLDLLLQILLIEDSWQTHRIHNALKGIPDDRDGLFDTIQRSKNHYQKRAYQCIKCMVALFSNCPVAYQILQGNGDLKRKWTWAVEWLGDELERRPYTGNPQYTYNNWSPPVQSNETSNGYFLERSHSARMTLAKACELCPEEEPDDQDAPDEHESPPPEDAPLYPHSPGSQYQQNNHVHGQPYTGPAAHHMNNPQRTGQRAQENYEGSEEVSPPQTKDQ
Summary of the method: as §1

UniProt O00487 = target: UniProt O00487
Chain of UniProt O00487 (O00487 whole entry): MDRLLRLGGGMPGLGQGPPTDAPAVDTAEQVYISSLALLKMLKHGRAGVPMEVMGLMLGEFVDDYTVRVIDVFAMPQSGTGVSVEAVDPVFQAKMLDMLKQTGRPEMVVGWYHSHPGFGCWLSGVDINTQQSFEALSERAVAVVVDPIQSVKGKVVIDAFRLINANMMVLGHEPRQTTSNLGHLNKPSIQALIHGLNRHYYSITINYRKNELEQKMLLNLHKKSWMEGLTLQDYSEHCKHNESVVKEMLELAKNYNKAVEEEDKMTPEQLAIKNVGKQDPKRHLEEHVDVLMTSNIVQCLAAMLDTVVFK
Summary of the method: as §1

Measured: log2 ratio of Biotin-Ahx-Ub-VS probe labelling

Cc1ccc(CC(CO)CNC(=O)CCl)cc1 (stereo not given)
inactive: USP42 -0.0167 | USP46 -0.000866 | USP47 -0.102 | USP48 -0.405 | USP5 -0.182 | USP54 0.455 | USP7 -0.381 | USP8 -0.322 | USP9X -0.363 | UniProt O00487 -0.242

From the supplement of paper PMC11732987, “Enantioselective OTUD7B fragment discovery through chemoproteomics screening and high-throughput optimisation” (Communications Chemistry, 2025)
